Screening results from PubChem.
Pol iota inh – blocks human DNA polymerase iota activity; Q9UNA4; Pol iota fluorescent replication assay, 10 min; Potency, µM (top dose mostly 115 µM), actives largely listed as inhibitors; 390,000 compounds, 1% hits; AID 588590
Target sequence (Q9UNA4 whole entry, looked up): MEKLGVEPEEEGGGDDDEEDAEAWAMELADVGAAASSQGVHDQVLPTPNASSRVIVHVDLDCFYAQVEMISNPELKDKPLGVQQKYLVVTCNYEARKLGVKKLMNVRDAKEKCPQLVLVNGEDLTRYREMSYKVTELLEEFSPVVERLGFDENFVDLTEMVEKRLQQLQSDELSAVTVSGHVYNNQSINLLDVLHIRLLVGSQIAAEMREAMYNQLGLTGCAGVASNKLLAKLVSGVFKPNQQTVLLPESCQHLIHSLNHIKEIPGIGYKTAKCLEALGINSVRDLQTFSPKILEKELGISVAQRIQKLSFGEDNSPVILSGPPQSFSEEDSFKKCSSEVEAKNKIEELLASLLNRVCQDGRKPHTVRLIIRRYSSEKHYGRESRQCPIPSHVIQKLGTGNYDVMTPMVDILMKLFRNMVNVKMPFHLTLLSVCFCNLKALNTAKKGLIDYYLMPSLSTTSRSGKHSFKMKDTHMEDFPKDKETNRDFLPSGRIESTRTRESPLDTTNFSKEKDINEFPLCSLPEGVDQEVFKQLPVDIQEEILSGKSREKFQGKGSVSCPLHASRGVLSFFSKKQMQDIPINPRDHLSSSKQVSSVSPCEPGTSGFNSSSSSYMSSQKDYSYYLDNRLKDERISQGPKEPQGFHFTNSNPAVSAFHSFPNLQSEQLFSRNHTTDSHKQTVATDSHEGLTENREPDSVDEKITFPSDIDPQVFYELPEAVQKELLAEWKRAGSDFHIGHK
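Fluorescent replication assay read twice, at 0 min and 10 min after adding 50 nM (final) substrate. Enzyme (10 nM) and compounds were first incubated 15 min at room temperature; enzyme-free buffer wells were negative controls.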
Pol eta inh-1 – blocks human DNA polymerase eta activity; 390,000 compounds, 1.2% hits; recombinant Pol eta, fluorescent DNA replication assay; Q9Y253; Potency, µM (top dose mostly 114 µM), usual class: inhibitors
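Pol eta at 10 nM preincubated with compounds 15 min at room temperature; reaction started with fluorescent substrate (50 nM final) and read kinetically at 0 and 10 min.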
WRN helicase inh – WRN helicase (human) inhibition; 360,000 compounds, 0.46% hits; Potency, µM (series often up to 114 µM), actives largely listed as inhibitors; WRN helicase unwinding, fluorescent forked duplex, kinetic; AID 651768; Q14191; further: nearly all actives have a fitted effect of over 55% in size
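Enzyme (20 nM final) and test compound sit together 15 min at room temperature before substrate addition. Substrate is a single-forked duplex oligonucleotide (100 nM) labelled with fluorophore and quencher, with 2 mM ATP; helicase unwinding raises red fluorescence, read kinetically.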
POLB inh – blocks human DNA polymerase beta activity; 340,000 compounds, 1.3% hits; Pol beta primer extension/strand displacement, fluorescence kinetic; P06746; Potency, µM (series often up to 114 µM), most hits filed as inhibitors
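Human Pol beta at 10 nM; strand-displacement substrate 50 nM final. Compound exposure 15 min at room temperature before start, reaction 10 min at room temperature.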
Pol kappa inh-1 – DNA polymerase kappa (human) inhibition; AID 588579; Q9UBT6; Potency, µM (series often up to 107 µM), most hits filed as inhibitors; 400,000 compounds, 0.53% hits; purified Pol kappa, fluorescent DNA synthesis assay, 10 min
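Here, compound and 10 nM enzyme are combined for 15 min at room temperature; adding 50 nM substrate (final) starts DNA synthesis, tracked by fluorescence at 0 and 10 min against buffer-only wells.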
FEN1 inh – blocks human flap endonuclease 1; Recombinant FEN1 flap cleavage, fluorescence, 15 min; Potency, µM (highest dose often 114 µM), usual class: inhibitors; AID 588795; 390,000 compounds, 0.35% hits; P39748; further: nearly all actives have a fitted effect of over 65% in size
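Quantitative HTS format: each compound was titrated, incubated with 10 nM nuclease for 15 min at room temperature, then challenged with flap substrate at 50 nM final. Signal change over 15 min gave concentration–effect curves.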
PGK validate – validation of Trypanosoma brucei phosphoglycerate kinase inhibitors. TbPGK coupled GAPDH assay, Kinase-Glo luminescence. Potency, µM (top dose mostly 57.5 µM), hits mostly inhibitors. 500 compounds, 79% hits. shares compounds with Pol kappa inh-1; further: nearly all actives have a fitted effect of over 65% in size
Pol iota confirm – Human Pol iota inhibitor confirmatory assay. shares compounds with Pol kappa inh-1. Pol iota primer extension, TAMRA/BHQ fluorescence. Potency, µM, hits mostly inhibitors. 1,500 compounds, 77% hits. AID 720496
GALK inh confirm – galactokinase (human) inhibition, confirmation | shares compounds with Pol eta inh-1 | purified GALK, Kinase-Glo ATP depletion luminescence | Potency, µM (highest dose often 115 µM), hits mostly inhibitors | 150 compounds, 70% hits | AID 2015
Redox cycling – generates H2O2 by redox cycling, flagging GALK artifacts | shares compounds with Pol eta inh-1 | 150 compounds, 40% hits | Phenol red-HRP H2O2 redox cycling, absorbance 600 nm | Potency, µM (highest dose often 115 µM), usual class: inhibitors | AID 2035
HEK293 tox – reduces HEK-293 cell viability in GALK counter-screen; AID 2547; HEK-293 viability, ATP luminescence (CellTiter-Glo), 24/48 h; 170 compounds, 10% hits; Potency, µM (titrated, usually from 46.1 µM), actives largely listed as inhibitors; shares compounds with Pol eta inh-1
Pol kappa inh-2 – confirmation of human DNA polymerase kappa inhibitors | shares compounds with Pol eta inh-1 | purified Pol-kappa, fluorescent strand-displacement substrate | Potency, µM, most hits filed as inhibitors | 920 compounds, 76% hits
Pol eta inh-2 – Pol eta (human) inhibition, cherry-pick confirmation. shares compounds with Pol eta inh-1. Pol eta primer extension, TAMRA/BHQ fluorescence, 10 min. Potency, µM, actives largely listed as inhibitors. 2,600 compounds, 64% hits. AID 720502
Large screens that a line does not name were inactive (follow-up assays come after a bar, where shown). The list is not random: actives were taken first. Their share in the collection is about 2.4%. The call rests on the fitted dose curve; in most records, active means well fitted curve in the direction sought with a large enough effect; inconclusive means small, poorly fitted or top-dose-only effect, or another doubt; inactive means no such curve, though single readings can be large; an effect the other way counts as inactive or inconclusive.

Nc1ccc(Nc2ccccc2)c(S(=O)(=O)O)c1	Pol iota inh 11µM, Pol eta inh-1 16µM, WRN helicase inh inconclusive, POLB inh 11µM, Pol kappa inh-1 79µM | Pol iota confirm 47 | Pol kappa inh-2 8.4 | Pol eta inh-2 38
Cc1ccc(NC(=O)CN(C)C(=O)c2cc(-c3ccco3)nc3ccccc23)cc1	Pol iota inh 18µM, Pol eta inh-1 20µM, WRN helicase inh 71µM, Pol kappa inh-1 50µM (no result: POLB inh) | Pol iota confirm 42 | Pol eta inh-2 60
CC[C@@]1([C@@H]2O[C@@H]([C@H]3O[C@@](O)(CO)[C@H](C)C[C@@H]3C)C[C@@H]2C)CC[C@@H]([C@]2(C)CCC3(C[C@H](O)[C@@H](C)[C@@H]([C@@H](C)[C@@H](OC)[C@H](C)C(=O)O)O3)O2)O1 (stereo partly drawn)	none (no result: Pol iota inh, Pol eta inh-1, WRN helicase inh, POLB inh, FEN1 inh)
CCCc1nc2c(=O)n(C)c(=O)nc-2n(C)n1	Pol eta inh-1 0.89µM, POLB inh inconclusive | PGK validate 1.5µM | Pol iota confirm 1.5 | GALK inh confirm 0.94µM | Redox cycling 0.67µM | HEK293 tox 10µM | Pol eta inh-2 2.7
COc1ccc(NC(=O)c2oc3ccccc3c2NC(=O)COc2ccc(C(C)C)cc2)c(OC)c1	none (no result: WRN helicase inh)
COc1ccc(S(=O)(=O)N(CCO)c2ccccc2CN(C)CC=Cc2ccc(Cl)cc2)cc1	none (no result: Pol iota inh, Pol eta inh-1, WRN helicase inh, POLB inh, FEN1 inh)
CS(=O)(=O)NCCSCc1ccco1	Pol iota inh inconclusive, Pol eta inh-1 71µM, WRN helicase inh inconclusive, POLB inh 40µM, Pol kappa inh-1 inconclusive | PGK validate 21µM
O=C(O)C(C(=O)/C=C/c1ccco1)=C1SCCS1	Pol iota inh 3.98µM, Pol eta inh-1 8.91µM, WRN helicase inh inconclusive, POLB inh 25.1µM, Pol kappa inh-1 44.7µM | Pol iota confirm 53.2 | Pol eta inh-2 47.8
CCOc1cc(/C=N/N=C2/NC(=O)C(CC(=O)O)S2)ccc1OCc1ccc(Cl)cc1Cl (stereo not drawn)	Pol iota inh inconclusive, Pol eta inh-1 32µM, WRN helicase inh inconclusive, POLB inh 22µM, Pol kappa inh-1 inconclusive, FEN1 inh inconclusive | Pol iota confirm 75 | Pol kappa inh-2 75 | Pol eta inh-2 76
CCc1ccccc1NC(=O)CSc1ccsc1[N+](=O)[O-]	Pol iota inh 18µM, Pol eta inh-1 32µM, WRN helicase inh inconclusive, POLB inh 25µM, Pol kappa inh-1 inconclusive | Pol iota confirm inconclusive | Pol eta inh-2 60
Cc1cc(-c2ccc(Br)s2)nc(-n2cccc2)n1	Pol iota inh inconclusive, POLB inh inconclusive, Pol kappa inh-1 inconclusive
NC(=O)c1ccc(NC(=O)COC(=O)c2ccc(Cl)nc2)cc1	none (no result: POLB inh)
CCCCCCCCCCCCCCCCOCC(CO)OC(C)=O (stereo not drawn)	none (no result: Pol iota inh, Pol eta inh-1, WRN helicase inh, POLB inh, FEN1 inh)
COc1ccc(S(=O)(=O)Nc2ccc3oc4c(c3c2)C(=O)CC(C)(C)C4)cc1	none (no result: WRN helicase inh)
CC(C)C(C)NC(=O)CSc1nc2scc(-c3ccco3)c2c(=O)n1-c1ccccc1 (stereo not drawn)	Pol iota inh inconclusive, Pol eta inh-1 inconclusive
O=C1C2CC=C(Cl)CC2C(=O)N1CCCCCCN1C(=O)C2CC=C(Cl)CC2C1=O (stereo not drawn)	Pol iota inh 18µM, Pol eta inh-1 20µM, WRN helicase inh inconclusive, POLB inh 20µM, Pol kappa inh-1 79µM | Pol iota confirm 60 | Pol eta inh-2 30
COC(=O)c1ccc(-c2ccc(C(c3c(C)[nH][nH]c3=O)c3c(C)[nH][nH]c3=O)o2)cc1	Pol iota inh 3.55µM, Pol eta inh-1 25.1µM, WRN helicase inh inconclusive, POLB inh 20µM, Pol kappa inh-1 inconclusive | Pol iota confirm inconclusive | Pol eta inh-2 75.7
Nc1c(C(=O)N/N=C/c2ccc(Cl)cc2)cnn1-c1ccccc1	none
CC(OC(=O)c1ccccn1)C(=O)Nc1ccc2c(c1)OCCO2 (stereo not drawn)	none (no result: POLB inh)
Cc1ccnc(NC(c2ccccc2)c2ccc3cccnc3c2O)c1 (stereo not drawn)	none (no result: POLB inh)
CCOc1ccc2nc(Cl)c(C3CC(c4ccc(OC)cc4)=NN3S(C)(=O)=O)cc2c1 (stereo not drawn)	Pol iota inh inconclusive, Pol eta inh-1 inconclusive, Pol kappa inh-1 inconclusive (no result: WRN helicase inh) | Pol iota confirm inconclusive | Pol kappa inh-2 75.2 | Pol eta inh-2 75.7
O=C(CCCOc1ccc(Cl)cc1Cl)Nc1ccccc1C(=O)O	none
O=C(CSc1ccsc1[N+](=O)[O-])NCc1ccco1	Pol iota inh inconclusive, Pol eta inh-1 22µM, POLB inh inconclusive, Pol kappa inh-1 79µM | Pol iota confirm 67 | Pol kappa inh-2 42 | Pol eta inh-2 30
O=C(CSc1ccsc1[N+](=O)[O-])Nc1cccc(F)c1	Pol iota inh inconclusive, Pol eta inh-1 22µM, WRN helicase inh inconclusive, POLB inh 7.1µM, Pol kappa inh-1 22µM, FEN1 inh inconclusive | Pol iota confirm 67 | Pol eta inh-2 48
CCOc1ccc(S(=O)(=O)Nc2ccc3oc(C)c(C(=O)OCCOC)c3c2)cc1	none (no result: WRN helicase inh)
Cn1nc(-c2ccccn2)nc2c(=O)n(C)c(=O)nc1-2	Pol eta inh-1 0.71µM, POLB inh inconclusive | PGK validate 1.6µM | GALK inh confirm 2.7µM | Redox cycling 2.7µM | HEK293 tox 4µM
O=C(Cc1cccs1)OCC(=O)c1ccco1	Pol iota inh inconclusive, Pol eta inh-1 8.91µM, WRN helicase inh inconclusive, POLB inh 14.1µM, Pol kappa inh-1 25.1µM | Pol iota confirm 75.2 | Pol eta inh-2 60.1
COc1ccccc1/C=N/Nc1cc(C)nc2ccc(C)cc12	none
